CYP2C19 activ: activators of human cytochrome P450 2C19; recombinant CYP2C19, luciferin-H EGE luminescence; hits give high values; 0 = fully inhibited enzyme, 1 = untreated enzyme; 96,000 tested, under 10 active; activation factor at 5 µM;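 active = activation factor of at least 2 at 5 µM in the primary screen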;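 note: 0 = wells with 2.5 mM tranylcypromine and 1 = vehicle-only wells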
CYP2C19 inh: human CYP2C19 inhibition; inhibition, % at 5 µM; CYP2C19 Supersomes, luciferin-H EGE luminescence, 30 min; AID 778; 96,000 compounds, 21% hits;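 active = CYP2C19 inhibition above a set limit at 5 µM in the primary screen, cut at about 50% in these data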;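 note: plate controls were negative control wells for no effect and 2.5 mM tranylcypromine positive control for full effect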
Measles CPE: protection of cells from measles virus. Measles virus-infected cells, CPE protection, absorbance. protection (pct of control), % at 4 µM. 140,000 compounds, 1.5% hits; in the data active = protection mostly above about 24%, no sharp cut-off; inactive = mostly below about 26%
CYP2C9 inh: human CYP2C9 inhibition. P11712. CYP2C9 Supersomes, luciferin-H conversion, luminescence. inhibition, % at 5 µM. 96,000 compounds, 20% hits;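 active = blocking of liver enzyme CYP2C9 beyond about 50% at 5 µM, limit read from the data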
Target sequence (P11712 whole entry, looked up): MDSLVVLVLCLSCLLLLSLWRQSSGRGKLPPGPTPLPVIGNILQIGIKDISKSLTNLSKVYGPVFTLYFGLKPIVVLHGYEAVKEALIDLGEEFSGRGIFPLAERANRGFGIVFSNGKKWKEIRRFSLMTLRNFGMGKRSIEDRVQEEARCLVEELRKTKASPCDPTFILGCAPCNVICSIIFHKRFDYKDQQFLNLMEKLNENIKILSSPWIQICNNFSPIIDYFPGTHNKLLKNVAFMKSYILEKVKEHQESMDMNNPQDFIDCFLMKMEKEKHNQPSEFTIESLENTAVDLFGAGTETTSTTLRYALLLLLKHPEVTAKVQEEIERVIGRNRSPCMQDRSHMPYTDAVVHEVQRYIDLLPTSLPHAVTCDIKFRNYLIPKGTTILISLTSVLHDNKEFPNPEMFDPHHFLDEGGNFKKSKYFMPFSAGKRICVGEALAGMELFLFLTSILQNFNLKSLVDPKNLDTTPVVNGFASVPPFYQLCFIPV
CYP2C9 act: increases human cytochrome P450 2C9 activity; recombinant CYP2C9, luciferin-H conversion, luminescence; hits give high values; factor 1 = untreated enzyme, 0 = blocked; activation factor at 5 µM; 96,000 compounds, 1.4% hits;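 active = activation factor of 2 or more for CYP2C9 at a 5 µM dose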;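 note: 0 = sulfaphenazole-blocked wells and 1 = vehicle-only wells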
An asterisk follows results filed as active; nt = not tested or not shown. This is a sample that favours compounds with a hit; in the whole collection about 22% have one here.

SMILES | CYP2C19 activ | CYP2C19 inh | Measles CPE | CYP2C9 inh | CYP2C9 act
CC(C)(C)OC(=O)N1CCCC1C(=O)O (centres undefined) | 1 | -3 | 7 | -2 | 1
O=C(/C(=C/c1ccccc1)n1cncn1)c1ccc(Cl)cc1Cl | nt | nt | 11 | nt | nt
COC(=O)c1ccc2nc(C)c(C)nc2c1 | 1.1 | -7 | 12 | -3 | 1
CN(C)N1C(=O)CC(NNC(=O)c2ccncc2)C1=O (centres undefined) | nt | nt | 5 | nt | nt
CCOC(=O)c1ccc(NC(=O)Nc2c(C)nn(C)c2C)cc1 | 1 | 4 | 15 | 7 | 0.9
Cc1ccc(-c2c(C)sc(=NC(=O)c3ccco3)n2C)cc1 | 0.8 | 21 | 5 | 77* | 0.2
O=C(NCc1cccs1)c1cc2c(s1)CCCC2 | 0.4 | 64* | 1 | 52* | 0.5
CC(NC(=O)c1cccc(Cn2cc([N+](=O)[O-])cn2)c1)c1ccc(C(C)(C)C)cc1 (centres undefined) | 0.4 | 61* | 3 | 81* | 0.2
O=S(=O)(Nc1ccc(N=Nc2ccccc2)cc1)c1ccccc1 | nt | nt | 6 | nt | nt
COc1ccc(S(=O)(=O)N2CCN(Cc3ccc(Cl)cc3)CC2)cc1 | 0.4 | 63* | 8 | -10 | 1.1
O=C(Nc1ccccn1)C12CC3CC(CC(C3)C1)C2 | 0.7 | 26 | 6 | 92* | 0.1
CC12CCCc3c(O)cc(=O)n(c31)-c1ccccc12 (centres undefined) | nt | nt | 7 | nt | nt
O=C(O)c1cc(NCc2c(F)cccc2Cl)ccc1N1CCOCC1 | 1 | -5 | 4 | 25 | 0.7
CCn1cc(Br)c(C(=O)Nc2ccc(OC)cc2)n1 | 0.3 | 74* | 6 | 20 | 0.8
Cc1ccc(C)c(OCC(=O)Nc2ccc3c(c2)OCO3)c1 | 0.8 | 22 | 8 | 27 | 0.7
Cc1cc2c(c(=O)n1CCN(C)C)C(c1ccncc1)C(C#N)=C(N)O2 (centres undefined) | 1.1 | -12 | 27 | -14 | 1.1
CCCN(C(=O)c1ccco1)c1nnc(-c2ccncc2)s1 | nt | nt | 7 | nt | nt
O=c1[nH]c(=O)n(Cc2ccco2)c2c1C(C(F)(F)F)(C(F)(F)F)N=C(CCc1ccccc1)N2 | 0.8 | 22 | 8 | 68* | 0.3
O=C(NC(=O)N1CCN(c2ccccc2F)CC1)c1ccccc1 | 0.4 | 60* | 3 | 35 | 0.6
O=C(c1cc(-c2ccc(O)cc2)on1)N1CCc2ccccc2C1 | 0.2 | 82* | 7 | 5 | 1
COc1ccc(C(NC(=O)C2CCCCC2)c2c(O)ccc3ccccc23)cc1 (centres undefined) | nt | nt | 2 | nt | nt
O=C(CCc1ccc(S(=O)(=O)NCCc2ccccc2)cc1)Nc1ccc2c(c1)OCO2 | 0.1 | 90* | 7 | 84* | 0.2
COc1cc(/C=C/C(=O)NC(C)(C)C)ccc1OCc1ccccc1 | nt | nt | 27* | nt | nt
c1ccc(-c2ccc(OCCOCCn3cncn3)cc2)cc1 | 0.1 | 95* | 26 | 67* | 0.3
COC(=O)c1c(S(=O)(=O)NCc2ccccc2)sc(C(=O)O)c1C | 1.1 | -11 | 17 | 62* | 0.4
SMILES | CYP2C19 activ | CYP2C19 inh | Measles CPE | CYP2C9 inh | CYP2C9 act
Cc1cc(C)cc(N(CC(=O)NCC2CCCO2)C(=O)CCC(=O)Nc2cc(C)on2)c1 (centres undefined) | 0.9 | 8 | 10 | 26 | 0.7
CCN(CC)c1cccc(OC2=NS(=O)(=O)c3ccccc32)c1 | 1 | 2 | 4 | -26 | 1.3
Cc1ccc(OCCOc2ccc(Br)cc2)c([N+](=O)[O-])n1 | nt | nt | 9 | nt | nt
COCCn1c(C)cc(C(=O)CSc2n[nH]c(N)n2)c1C | 0.9 | 8 | 3 | -86 | 1.9
O=C1OCCC1Sc1nc(-c2ccccc2)cs1 (centres undefined) | 0.1 | 87* | 2 | -109 | 2.1*
Cc1csc2c(C#N)c(=O)c3c(n12)CCC3 | 0.8 | 16 | 11 | 10 | 0.9
Cc1cccc2cc(C#N)c(SCC(=O)NCc3cccs3)nc12 | nt | nt | 16 | nt | nt
Cc1cc(C)nc(SCC(=O)c2cc3ccccc3oc2=O)n1 | 0.4 | 58* | 6 | 27 | 0.7
CCOC(=O)C(Cc1ccc(NC(=O)/C(=C/c2ccc(OC(C)=O)cc2)NC(C)=O)cc1)N1C(=O)c2ccccc2C1=O (centres undefined) | 0.7 | 27 | 7 | 60* | 0.4
Clc1ccc(SCCCCn2cncn2)cc1 | 0 | 98* | 4 | 76* | 0.2
Cc1sc(NC(=O)/C=C/c2ccc3c(c2)OCO3)nc1-c1ccccc1 | nt | nt | 3 | nt | nt
CCCCOC(=O)Nc1ccc(C)c(Cl)c1 | 0.8 | 25 | 23 | 11 | 0.9
COc1cc(NC(=O)CCCc2c[nH]c3ccccc23)cc(OC)c1 | nt | nt | 3 | nt | nt
CCc1cc(-c2n[nH]c(=S)n2-c2ccccc2C)cs1 | 0.6 | 43 | 7 | 52* | 0.5
CCOC(=O)c1[nH]c(C)c(C(=O)NCc2cccnc2)c1C | 1 | 0 | 0 | -17 | 1.2
CCOC(=O)c1[nH]c(=O)[nH]c1COC(=O)c1cc2ccccc2o1 | 0.9 | 12 | 40* | 57* | 0.4
COC(=O)c1[nH]c2ccc(Cl)cc2c1NC(=O)CCN1CCN(C2CCCCC2)CC1 | 0.4 | 55* | 5 | 9 | 0.9
CCn1c(SCC(=O)NCC(=O)Nc2ccc(F)cc2)nnc1-c1cccs1 | 0.7 | 31 | 11 | 93* | 0.1
COCCNC(=O)CN1C(=O)COc2ccc(Cl)cc21 | nt | nt | 8 | nt | nt
Cc1ccc(CNC(=O)c2cc3c(=O)n4ccccc4nc3n(Cc3ccco3)c2=N)cc1 | 0.9 | 10 | nt | 56* | 0.4
COc1ccc(-c2ccnc(-c3ccc(OCCCF)cc3)n2)cc1 | 0.8 | 20 | 6 | 51* | 0.5
COCCn1c(N)c(C(=O)OCc2ccccc2)c2nc3ccccc3nc21 | 0.6 | 38 | 5 | 62* | 0.4
CC(/C=N/Nc1nnc2c(n1)[nH]c1ccccc12)=C\c1ccco1 | 0.2 | 80* | 4 | -5 | 1.1
COc1ccc(CNC(=O)/C=C/c2cc([N+](=O)[O-])ccc2OC(F)F)cc1 | 0.9 | 7 | 21 | -2 | 1
CCOc1ccc(C2N(c3ccc(Cl)cc3)C(=O)C3CCCN32)cc1OC (centres undefined) | 0.3 | 65* | 1 | 48 | 0.5
SMILES | CYP2C19 activ | CYP2C19 inh | Measles CPE | CYP2C9 inh | CYP2C9 act
N#C/C(=C\c1cc([N+](=O)[O-])c(N2CCCCC2)cc1N1CCCCC1)c1nn(-c2ccccc2)c(N)c1C#N | 0.3 | 69* | 12 | 97* | 0
c1ccc(-c2csc(-n3cnnn3)n2)cc1 | 0.4 | 62* | 4 | 12 | 0.9
COc1ccc(OCC(O)CN2CCCCCC2)cc1 (centres undefined) | nt | nt | 25 | nt | nt
COc1ccccc1C(=O)NC(C)C(c1cccs1)N1CCOCC1 (centres undefined) | 0.5 | 51* | 22 | 24 | 0.8
Cn1c(SCC(=O)NCCc2ccccc2)nnc1-c1ccncc1 | 0.9 | 14 | 2 | 4 | 1
Cc1cc(C)n2nc(SCC#N)nc2n1 | nt | nt | 13 | nt | nt
